Bioassay records as filed in PubChem BioAssay.
MITF act = activators of MITF-driven TRPM1 promoter activity in SK-MEL-5 cells; actives 0.75% (n = 300,000); SK-MEL-5 TRPM1-promoter luciferase, 24 h; % of positive control, neutral wells = 0; activation, % at 12.5 µM;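 active means mean activation of at least 80% with every replicate also reaching 80%; inconclusive means mean reaches 80% but some replicate falls short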;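 further: 0% = neutral control wells and 100% = parthenolide positive control wells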
PfHsp90 set2 = reduces growth (ATP signal) of yeast expressing P. falciparum Hsp90; S. cerevisiae expressing PfHsp90, BacTiter-Glo ATP, 48 h; yeast lacking PDR1 and PDR3 efflux regulators; inhibition, % at 9.4 µM; actives 0.32% (n = 310,000); AID 504621;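 active means every replicate shows inhibition above about 80%, whatever the replicate mean, limit read from the data; inconclusive means mean inhibition reaches the set limit but some replicate falls short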;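 further: 0% = DMSO neutral controls and 100% = 20 µM radicicol positive controls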
N-glyco inh = N-linked glycosylation inhibition; D54 ERlucT glycosylation luciferase reporter, 24 h; percent of 100 nM tunicamycin response; actives 0.23% (n = 360,000); reporter increase, % at 12.5 µM; AID 588692;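 active means mean luciferase reporter signal, scaled so untreated is 0 and the glycosylation-blocking control 100, at or above a set limit in every replicate; inconclusive means mean reaches the limit but not every replicate does; inactive means mean below the limit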;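 further: luciferase carries N-glycosylation sites so blocking glycosylation raises the light; 0% = median of neutral control wells and 100% = median of 100 nM tunicamycin wells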
esBAF inh = inhibitors of esBAF chromatin remodeling in mouse ES cells; actives 2% (n = 350,000); AID 602393; Bmi1-luciferase knock-in reporter, 24 h; 100% = twice the neutral-well signal; reporter increase, % at 12.5 µM; in the data active means activation above about 40%; inconclusive means no clear call, values can overlap the other calls;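 further: 0% = median of the plate's neutral control wells and 100% = double that signal; a rise in the Bmi1 reporter signal indicates esBAF inhibition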
Vif inh = inhibitors of HIV Vif. actives 0.35% (n = 340,000). AID 602346. HEK293T cells, Vif self-association by quenched fluorescence, imaging, 24 h. inhibition, % at 7.49 µM; in the data active means inhibition above about 50%, passing the limit was not always enough; inconclusive means no clear call, values can overlap the other calls; inactive means below about 31%
Wnt bcat act = activators of Wnt/beta-catenin signaling; actives 1.2% (n = 300,000); activation, % at 9.35 µM; Wnt/beta-catenin reporter cell assay, activator, plate reader; in the data active means activation above about 30%, passing the limit was not always enough; inconclusive means no clear call, values can overlap the other calls;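 further: 0% = neutral control wells and 100% = positive control wells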
Active calls of the source: *; ? = inconclusive; · = no result shown. An excerpt weighted towards active compounds, which were near 3% of everything screened.

SMILES	MITF act	PfHsp90 set2	N-glyco inh	esBAF inh	Vif inh	Wnt bcat act
CC(/C=N/NC(=O)c1cccs1)=C\c1ccccc1	99*	21	-12	38	-12	10
CO[C@H]1CC[C@@H]2CCN(C)C(=O)C[C@H](c3ccccc3)CN(C)C(=O)c3cc(C#N)ccc3OC[C@@H]1O2	·	·	·	4	·	·
CN(C)c1ccc(/C=C2\SC(=S)N(Nc3ncc(C(F)(F)F)cc3Cl)C2=O)cc1	·	·	-1	11	·	·
Cc1cc(C(=O)Nc2cccnc2)no1	-1	-7	2	·	5	0
Cc1ccc2sc(NC(=O)C3CC3)nc2c1C	37	32	2	63*	-4	22
Cn1c(SCC(=O)c2ccccc2)nnc1-c1cnccn1	46	2	0	48*	-17	29
COc1ccc(C(=O)OCC(=O)Nc2nnc(-c3ccccc3)o2)cc1	13	-16	1	-15	0	-2
Cc1ccccc1NC(=O)Nc1ccc(C(F)(F)F)cc1	38	-24	-5	·	0	38*
O=C(N/N=C/c1c[nH]c2ccccc12)c1ccc2c(c1)OCCO2	·	8	1	51*	-4	2
COc1cccc(C(O)c2nc(-c3ccc(N(C)C)cc3)cs2)c1 (stereo not drawn)	·	·	-6	45*	-32	19
N#CCc1nc2ccc(S(=O)(=O)N3CCOCC3)cc2s1	11	-33	1	-10	-4	0
CCC(=O)N1CCN(c2ccccc2NC(=O)Cc2ccc(Cl)cc2)CC1	-9	3	1	-14	-3	·
COc1ccc(-c2cn(-c3ccccc3)c(=S)[nH]2)cc1OC	17	-9	-12	44*	-5	5
Clc1nnc(N/N=C/c2ccccc2)c2ccccc12	15	-7	0	39	-2	·
Cc1cccc(NC(=O)NC(=O)c2ccccc2)n1	43	14	-1	·	-5	37*
CC(=O)Nc1ccc(/C(C)=N/NC(=O)c2ccc(F)cc2)cc1	4	11	0	·	8	2
Cc1ccc2[nH]c(=O)c(-c3nc4cc(C)ccn4c3NCc3ccco3)cc2c1	2	30	-2	69*	·	·
CC(=O)Nc1ccc(-c2csc(NCCc3ccccc3)n2)cc1	·	36	-3	47*	-1	3
COc1cc(/C=C(/C#N)C(=O)NC(C)c2ccccc2)cc(OC)c1O (stereo not drawn)	9	24	2	9	54*	-1
COc1ccc(/C=C(\NC(=O)c2ccc(OC)cc2)C(=O)Nc2cccc(C(=O)O)c2)cc1	3	4	3	46*	-2	9
Cc1occc1-c1nnc(SCC(=O)c2ccc(F)cc2)o1	·	-21	-2	·	-1	24
O=C(NNC(=O)c1ccc2ccccc2c1O)NC1CCCCC1	-5	-3	1	0	2	2
O=C(CNC(=O)c1ccccc1)N=Nc1c(O)[nH]c2ccc(Br)cc12	-6	-16	2	-3	2	-1
COc1ccc2sc3ccccc3c(=O)c2c1OC	67	5	1	19	-2	·
Cc1csc(NC(=O)CSC2=NCCS2)n1	-2	-1	1	8	9	0
SMILES	MITF act	PfHsp90 set2	N-glyco inh	esBAF inh	Vif inh	Wnt bcat act
O=C(NCC1CCN(Cc2cccc(Cl)c2)CC1)C1CCCN(c2ncnc3c2nc2n3CCCCC2)C1 (stereo not drawn)	-19	14	4	-8	-14	-2
Cc1c(C(=O)NCc2cccnc2)sc2nc(-c3ccccc3)cn12	·	-8	-2	66*	·	7
Cc1cc(/C=C2\SC(=O)NC2=O)c(C)n1-c1ccc(N(C)C)cc1	-2	-4	1	14	22	1
Cc1onc(-c2c(Cl)cccc2Cl)c1C(=O)N1C(C)CCCC1C (stereo not drawn)	1	-6	-1	2	8	3
COC(=O)C1CCN(C(=O)c2oc3c(Cl)cc(C)cc3c2C)CC1	45	-6	-7	26	-6	47*
O=C(CCN1CCCCC1)N[C@@H]1CC[C@@H](CCNS(=O)(=O)c2ccc(F)cc2)O[C@@H]1CO	·	·	·	1	·	·
Oc1ccc(C2C(c3ccccc3)=NN=C(c3ccc(Cl)cc3)N2O)c(O)c1 (stereo not drawn)	19	-27	-3	46*	·	3
